Test in all cases: NCI-60 one-dose screen, 48 h (100 = growth as untreated, 0 = no growth, -100 = all killed)
Holding throughout (conditions): 10 µM unless noted

For assay [1], the system named is SR leukemia.
Assay [2] deals with RPMI-8226 leukemia.
Assay [3] has as its system OVCAR-8 ovarian.
Assay [4] has as its system OVCAR-5 ovarian.
Assay [5] concerns OVCAR-4 ovarian.
Assay [6] relates to SK-OV-3 ovarian.
The test system of assay [7] is OVCAR-3 ovarian.
The subject of assay [8] is HS 578T breast.
Assay [9] relates to NCI/ADR-RES ovarian.
Assay [10] concerns T-47D breast.
Assay [11] deals with BT-549 breast.
In assay [12] the test system is MDA-MB-435 melanoma.
The subject of assay [13] is SW-620 colon.
The test system of assay [14] is MCF7 breast.
Assay [15] deals with HCT-116 colon.
In assay [16] the test system is HCC-2998 colon.
Assay [17] relates to KM12 colon.
The test system of assay [18] is IGROV1 ovarian.

The structures appear in SMILES notation. The panel holds about 83,000 compounds, 20% with a hit somewhere; the sample as a whole holds those more often.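 For each line, cells grew in 96-well plates with the test compound present at a single concentration for 48 hours.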 A number with no mark means an inactive call. Activity calls are given as the source filed them. Rule for the calls: active = growth percent below 10; inactive = the rest.

Regarding `COC(=O)c1cc2cc(-c3ccc(OC)cc3)cnc2[nH]1`, the growth in [1] is 10.7%; in assay [2], -5.41% (active); in [3], 8.62% (active); in assay [4] it was 44.9%; in assay [5] it was 30.2%; in assay [6], 1.35% (active). Moreover, the growth in assay [7] is -55.7% (active); in [8], 33.8%; in assay [9], -35.6% (active); in assay [10], 34.1%; in assay [11] it was 18.6%; in assay [12], -23.7% (active). Besides, the growth in assay [13] is 18.6%; in assay [14], 15.9%; in assay [15] it was 13.8%; in assay [16] it was 51.1%; in assay [17], 11.4%.

Turning to `COc1cc2c(cc1O)CCN1C[C@@H](CC(C)C)[C@@H](O)C[C@@H]21`, the growth in [1] is 103%; in [2], 92.5%; in [3] it was 101%; in [4], 94.3%; in [5] it was 98.6%; in assay [6], 107%. The growth in assay [7] is 108%; in assay [8], 114%; in assay [9] it was 98.2%; in [10] it was 91.1%; in assay [11], 108%; in assay [12] it was 103%. The growth was 102% in assay [13]; 102% in assay [14]; 101% in assay [15]; 102% in assay [16]; 109% in assay [17].

Consider `COc1ccc(C(=O)N2NC(=O)/C(=C/c3cn(-c4ccccc4)nc3-c3ccccc3)N=C2c2ccccc2)cc1`, for which the growth in assay [1] was 99.9%; in assay [2], 102%; in assay [3], 105%; in assay [4], 111%; in assay [5], 101%; in assay [6], 107%. Also, the growth was 98.6% in assay [18]; 115% in assay [7]; 97.3% in assay [8]; 97.6% in [10]; 106% in [11]; 92.2% in assay [12]. The growth in assay [13] is 109%; in [15] it was 95.2%; in [16], 107%; in [17], 99.1%.

Take `CCN(CC)CCCC(C)Nc1c2ccc(Cl)cc2nc2cc(OC)c(OC)cc12` (stereo not given): the growth in assay [1] was -14.2% (active); in [2], -33% (active); in assay [3], 14.1%; in assay [4] it was 50.9%; in assay [5], -30.7% (active); in assay [6], 40.5%. Moreover, the growth in assay [18] was 24.3%; in assay [7], 34.4%; in assay [8], 44.2%; in [10], 61.9%; in assay [11], 55.3%; in [12], -81.8% (active). Besides, the growth in [13] was -25.2% (active); in assay [14], 0.0607% (active); in assay [15], -42.5% (active); in assay [16] it was 18.1%; in [17], 8.52% (active).

Regarding `COc1cc(/C=C/C(=O)c2cccc(-n3cc(-c4cc(OC)c(OC)c(OC)c4)[nH]c3=O)c2)cc(OC)c1OC`, the growth is -12.7% (active) in assay [1]; -46.4% (active) in assay [2]; 6.44% (active) in [3]; 28.4% in [4]; 23.2% in assay [5]; 49.6% in assay [6]. Moreover, the growth in assay [7] is -39% (active); in assay [8] it was 62.4%; in assay [9], 10.5%; in assay [10] it was 8.37% (active); in [11] it was -2.07% (active); in [12], 3.2% (active). The growth is -47.2% (active) in assay [13]; -5.04% (active) in [14]; -78.3% (active) in [15]; 23.1% in assay [16]; -83.4% (active) in [17].

As to `Cc1ccc(Cc2c(C=O)nc(N)[nH]c2=O)c2ccccc12`, the growth was 63.5% in [1]; 99.6% in [2]; 89.6% in assay [3]; 117% in assay [4]; 97.6% in assay [5]; 96.6% in assay [6]. The growth was 106% in [18]; 109% in assay [8]; 103% in assay [9]; 95.5% in assay [10]; 87.9% in assay [11]; 107% in assay [12]. Also, the growth is 103% in assay [13]; 103% in assay [14]; 88.2% in assay [15]; 101% in assay [16]; 102% in assay [17].

Regarding `Nc1nc(-c2ccccc2)c(CCCOc2ccc(NC(=O)CBr)cc2)c(=O)[nH]1`, the growth is 117% in assay [1]; 112% in assay [2]; 98.3% in [3]; 104% in [4]; 92.1% in [5]; 125% in assay [6]. In addition, the growth was 125% in [18]; 99.1% in [8]; 106% in assay [9]; 100% in assay [11]; 94.6% in [12]; 108% in assay [13]. Also, the growth in [14] is 78.8%; in assay [15], 103%; in assay [16], 107%; in assay [17], 109%.

As to `C=C1C(=O)O[C@H]2[C@H]1CC/C(Cn1cc(-c3cccc(Cl)c3)nn1)=C\CC[C@@]1(C)O[C@@H]21`, the growth in [1] is -3.12% (active); in [2], -34% (active); in assay [3], -43.7% (active); in assay [4], -36.7% (active); in assay [5], -71.3% (active); in assay [6], 80.8%. The growth was -50.4% (active) in assay [18]; -92.8% (active) in assay [7]; -0.629% (active) in assay [8]; -43.7% (active) in assay [10]; -49.5% (active) in assay [11]; -78.6% (active) in [12]. The growth in assay [13] was -77.8% (active); in assay [14], -46.8% (active); in assay [15], -84.8% (active); in assay [16], -85.5% (active); in assay [17], 12.9%.

For the compound `Cn1ncc2c(Sc3ccc(Cl)cc3)ncnc21`, the growth in [1] is 53.6%; in assay [2], 48.5%; in assay [3] it was 101%; in assay [4] it was 109%; in assay [5] it was 95.7%; in assay [6] it was 94.2%. In addition, the growth in assay [18] was 87.4%; in [9] it was 103%; in assay [10] it was 76.1%; in [11] it was 62.1%; in [12], 92.3%; in [13], 100%. Also, the growth in assay [14] was 87.4%; in [15] it was 103%; in assay [16], 85.7%; in assay [17], 95.6%.
